TTR transcr act: TTR transcription activators in neuroblastoma reporter cells, primary screen, cell-based, luminescence, SH-SY5Y, TTR promoter Gaussia luciferase; 100% = recombinant luciferase protein wells; activation, % at 16.7 µM; hit rate 1.3% among 92,000;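 active = activation above the mean of all tested compounds plus 3 SD, cut at about 9.5% in these data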;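 also: cells exposed to compounds for one day before reading; 0% = median of all test compound wells on the plate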
TTR inh HuH7: TTR promoter reporter inhibitors in hepatoma cells, counter-screen for TTR transcription activator project, cell-based, luminescence, HuH7 hepatoma. shares compounds with TTR transcr act. HuH7 TTR promoter-Gaussia luciferase reporter. inhibition, % at 16.7 µM. hit rate 4% among 1,100;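 active = average inhibition above the solvent-only control wells' mean plus 3 SD, cut at about 15% in these data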;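 also: 0% = cells with DMSO only and 100% = cells with inhibitor control FD; inhibitors lower well luminescence so higher value means more inhibition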
TTR up confirm: TTR transcription activators, retest, confirmation, cell-based, luminescence, SH-SY5Y, triplicate; activation, % at 16.7 µM; SHSY5Y TTR promoter Gaussia luciferase; 100% = purified Lucia enzyme wells, no cells; shares compounds with TTR transcr act; AID 1117280, 2014; 1,100 tested, under 10 active;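 active = mean activation above a set limit taken from the earlier primary screen, cut at about 11% in these data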;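 also: 0% = DMSO-treated cells and 100% = recombinant Lucia luciferase without cells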
* marks the source's active call; other numbers are inactive results. The full list was thinned out, with hits kept by preference.

SMILES	TTR transcr act	others
COc1ccc2c(c1)[C@@]1(NCCc3c1[nH]c1ccc(OC)cc31)C(=O)N2	1
CC(=O)c1cc(-c2cccc(Cl)c2O)c(=O)n2c1CCC2	-1
CCn1c(=O)cc(OCC(=O)NCCc2ccc(OC)c(OC)c2)c2ccccc21	1
CN(C(=O)CSc1ncnc2c(-c3cccs3)nsc12)C1CCCCC1	1
CC1CC(C)CN(C(=O)c2cccc(NC(=O)CC3SC(N4CCCCC4)=NC3=O)c2)C1 (stereo not given)	4
CCn1cc(Br)c(C(=O)NN)n1	16*	TTR inh HuH7=-3;TTR up confirm=0
CCc1ccc(Nc2nc(N3CCOCC3)nc(N3CCOCC3)n2)cc1	1
CCOC(=O)[C@@]12CCC3=C1N(CCC3)C(=O)[C@H](CC(=O)NCCc1ccccc1OC)C2	-1
Cn1c(CNC(=O)c2cccs2)n[nH]c1=S	0
Cc1ccc(NC(=O)c2ncn(CCCNCCCN3CCCC3=O)n2)cc1C	-1
COC(=O)[C@]12C[C@H](CC(=O)NCCC(C)C)C(=O)N(Cc3ccccc3)C1=C[C@H](COCc1ccccc1)O[C@@H]2C	0
COc1cc2c(cc1NC(=O)Nc1cccc(C)c1)oc1ccccc12	1
Cn1c2ccc(F)cc2c2ncn(Cc3ccccn3)c(=O)c21	15*	TTR inh HuH7=-14;TTR up confirm=-1
COc1ccccc1Cc1c(C2CCCCC2)nc2ccc(Br)cn12	-1
Cc1cccc(-n2ccnc2SCC(=O)c2c(N)n(C3CC3)c(=O)[nH]c2=O)c1C	-1
COC(=O)[C@]12C[C@H](CC(=O)N3CCN(C(=O)c4ccco4)CC3)C(=O)N(Cc3ccc(Cl)cc3Cl)C1=C[C@H](C(C)C)O[C@@H]2C1CC1	2
CC(C)(C)CC(=O)Nc1cc2c3c(c1)CC(=O)N3CCC2	-1
CCN=C1S/C(=C/c2cc(C)n(-c3ccc(Cl)cc3F)c2C)C(=O)N1CC	-2
CC1(c2cccc(Br)c2)NC(=O)N(CC(=O)Nc2ccc(N3CCCCC3)cc2)C1=O (stereo not given)	0
CC(C)(C)OC(=O)N1C(=O)[C@](OC(=O)c2ccccc2)(c2ccc(F)cc2)c2ccccc21	21*	TTR inh HuH7=4;TTR up confirm=-1
O=C(CNC(=O)c1ccccc1F)NCCc1ccc(Cl)cc1Cl	3
O=C1CCC[C@H]2C[C@H](NCc3cccc(I)c3)CC[C@]23CCCN13	3
CCCC[C@H](C(=O)N(C)c1cccc(OC)c1)[C@@H](O)c1ccc2ccccc2c1	-1
C[C@H]1[C@@H](NC(=O)c2ccc(Cl)cc2)CC[C@@]23CCCN2C(=O)CCC[C@@H]13	1
O=C(Nc1cccc(Cl)c1)Nc1ccc2c(c1)C(=O)OC2	2
SMILES	TTR transcr act	others
Cc1ccc(NC(=O)c2ncn(CCCNCC3CCCCC3)n2)cc1C	2
CCOC(=O)[C@]12CCCC=C1N(Cc1ccc(OC)cc1)C(=O)[C@@H]2CC(=O)N1CCN(C(=O)C2CC2)CC1	3
COc1cc(/C=C(/C#N)C(=O)NC(C)c2ccccc2)cc(OC)c1O (stereo not given)	0
COC(=O)[C@H](C)NC(=O)[C@H](CC(C)C)NC(=O)OC(C)(C)C	-2
Cc1cccc(NC(=O)c2nc[nH]c2C(=O)N[C@@H](C)c2ccccc2)c1	9
Fc1ccc(CSc2nnc(-c3cccs3)o2)cc1	10*	TTR inh HuH7=-14;TTR up confirm=0
Cc1cccc(NCCC(=O)c2ccc([N+](=O)[O-])cc2)c1C	0
Cn1c(=O)c2c(nc(CN3CCc4ccccc4C3)n2Cc2ccccc2F)n(C)c1=O	0
Clc1ccccc1OCc1nc(-c2ccc(Br)o2)no1	1
Nc1nc2ncccc2cc1C(=O)c1c[nH]c2ccccc12	-1
COc1ccc(CN(C(=O)/C=C/c2ccco2)C2CCS(=O)(=O)C2)cc1OC (stereo not given)	0
CC(C)(C)OC(=O)C[C@H]1C/C=C\C[C@H](CC(=O)NCCO)C(=O)N[C@@H](Cc2ccccc2)COC1=O	-1
O=C(C1CC1)N1CCN=C1SCc1cccc(F)c1	0
CCOc1cc(CNC2CCCC2)ccc1OCc1ccccc1Cl	0
O=C(COCc1nc2ccccc2c(=O)[nH]1)NCC1CCCCC1	13*	TTR inh HuH7=-15;TTR up confirm=0
Nc1nnc(CCS(=O)(=O)c2cc(Cl)ccc2Cl)s1	23*	TTR inh HuH7=-8;TTR up confirm=-1
COC(=O)[C@]12C[C@H](CC(=O)NCC34CC5CC(CC(C5)C3)C4)C(=O)N(CCc3ccc(OC)c(OC)c3)C1=C[C@H](C(C)C)O[C@@H]2C1CC1	4
C[C@H]1[C@@H](NC(=O)C2CCOC2)CC[C@@]23CCCN2C(=O)CCC[C@@H]13 (stereo not given in full)	-1
Cc1ccc(CN2CCCCC(NC(=O)c3ccc(F)c(F)c3)C2=O)cc1 (stereo not given)	-2
COC(=O)c1cc(C)oc1C	7
CCOC(=O)[C@@]12CCCC=C1N(CCc1ccc(Cl)cc1)C(=O)[C@H]2CC(=O)N1CCN(C(=O)c2ccco2)CC1	-3
Cc1ccc(NC(=O)CSC2=NN3CCCC(=O)N=C3S2)c(C)c1	0
O=C(c1ccccc1)c1ccc(OCCn2cnc3ccccc3c2=O)cc1	0
Cn1nc(C(=O)N2CCc3ccccc32)c2ccccc2c1=O	-1
O=C(NNc1cc(N2CCOCC2)nc(N2CCOCC2)n1)c1ccc(Cl)c(Cl)c1	2
SMILES	TTR transcr act	others
Cc1cc(C)n(-c2nc3ccccc3c(=O)n2OCCOc2ccccc2)n1	32*	TTR inh HuH7=-10;TTR up confirm=-1
Cc1cc2oc(C(=O)N(Cc3ccc(N(C)C)cc3)CC3CCCO3)c(C)c2cc1C (stereo not given)	51*	TTR inh HuH7=-10;TTR up confirm=0
Cc1cccc(C)c1-n1nnnc1C1c2ccccc2OCC(=O)N1Cc1ccc(F)cc1 (stereo not given)	-1
Cc1ccccc1CN1CCCCC(NC(=O)C2CCCC2)C1=O (stereo not given)	0
O=C(NC1CCCCC1)OC[C@@H]1CSCCS(=O)(=O)N1	0
COc1ccc(CCNC(=O)Cn2cnc3c(nnn3Cc3ccccc3F)c2=O)cc1OC	22*	TTR inh HuH7=-10;TTR up confirm=-1
O=C(O)CCc1ccc(-c2cccs2)n1NC(=O)c1ccco1	-3
CCN(CC)CCNC(=O)C(=O)Nc1cc2c3c(c1)CC(=O)N3CCC2	6
COC(=O)[C@]12C[C@H](CC(=O)NCCCN3CCCC3=O)C(=O)N(CCC3=CCCCC3)C1=C[C@H](C1CCCC1)O[C@@H]2C	0
COC(=O)[C@]12CCCCC=C1N(Cc1ccc(OC)cc1)C(=O)[C@@H]2CC(=O)N1CCN(C(=O)c2ccco2)CC1	3
Cn1c(=O)c2c(nc(CN3CCc4ccccc4C3)n2CCCO)n(C)c1=O	15*	TTR inh HuH7=-8;TTR up confirm=0
CN1C(=O)C(O)(CC(=O)c2cccs2)c2ccccc21 (stereo not given)	18*	TTR inh HuH7=-10;TTR up confirm=-1
O=C1C(Cl)=C(NCCCN2CCOCC2)C(=O)N1CCc1ccccc1	69*	TTR inh HuH7=-3;TTR up confirm=-1

High-throughput results deposited in PubChem by The Scripps Research Institute Molecular Screening Center.
